The list shows a part of the results. Activity calls are given as the source filed them.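 The calls were made as follows: active = inhibition of lipid droplet metric at least 50%, with more than 300 cells in each of four replicates; inconclusive = wells under 300 cells, flagged as toxic or low count; inactive = the rest.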
Assay: blockers of oleate-driven lipid droplets in liver cells – imaging, AML12 mouse hepatocytes, single concentration, high-content, confirmation (AID 463183);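 as to cell count: cells counted after overnight compound exposure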;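 as to inhibition: plate controls were DMSO with oleic acid for no effect and 5 µM Triacsin-C for full effect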
Settings: BODIPY lipid droplet imaging, at 5.2 µM, droplets induced with 100 µM oleic acid; cell count: measured here: cell count, cytotoxicity; inhibition: stronger effect = higher value

Q: For `COc1ccc(Cl)cc1NC(=O)CN(C)C(=O)CCCc1c[nH]c2ccccc12`, which cell count is on record?
A: 1450 cells

Q: And the inhibition?
A: 85% (active)

Q: With `O=C(CN1CCc2cc3c(cc2C1)OCCCO3)Nc1ccccc1` as the compound, how does the inhibition read?
A: 15.8% (inactive)

Q: And the cell count?
A: 1530 cells

Q: For `COc1ccc(C(C(=O)NC(C)(C)C)N(Cc2ccc(F)cc2)C(=O)CCC(=O)Nc2cc(C)on2)cc1` (configuration not stated), which cell count is on record?
A: 1630 cells

Q: What about the inhibition of the same compound?
A: 108% (active)

Q: What does the source list for `Cc1ccc(N2C(=O)C(NC(=O)c3c(F)cccc3F)(C(F)(F)F)C3=C2CC(C)(C)CC3=O)cc1` (configuration not stated)?
A: cell count: 1590 cells; inhibition: 87.5% (active)

Q: For `CCc1ccc(NC(=O)C(C)OC(=O)/C=C/c2cccc([N+](=O)[O-])c2)cc1` (configuration not stated), which inhibition is on record?
A: 48% (inactive)

Q: What about the cell count of the same compound?
A: 1510 cells

Q: With `O=C1Nc2ccc(Br)cc2/C1=N/N=C/C1=C(N2CCOCC2)C(=C\c2ccccc2)/CC1` as the compound, how does the inhibition read?
A: 65.8% (active)

Q: What about the cell count of the same compound?
A: 1660 cells

Q: What does the source list for `CCCN(CCC)c1ccc(C(O)c2nnc(-c3ccccc3)o2)cc1` (configuration not stated)?
A: cell count: 1610 cells; inhibition: 106% (active)

Q: Which cell count does the source give for `CCCc1ccc(-c2csc(NC(=O)Cc3cccs3)n2)cc1` here?
A: 1560 cells

Q: And the inhibition?
A: 104% (active)

Q: What does the source list for `COc1cc(/C=N/NC(=O)Nc2ccccc2)ccc1OCCOc1ccccc1C`?
A: inhibition: -21.6% (inactive); cell count: 1640 cells

Q: Which cell count does the source give for `Cc1c(C(=O)NCc2ccccc2)cnn1-c1ccccc1` here?
A: 1670 cells

Q: What about the inhibition of the same compound?
A: 26.9% (inactive)

Q: With `Cn1c(=O)[nH]c(=O)c2c1nc(N1CCN(C(c3ccccc3)c3ccccc3)CC1)n2CCO` as the compound, how does the inhibition read?
A: 78.2% (active)

Q: And the cell count?
A: 1570 cells

Q: What does the source list for `CCCCN1C(=O)/C(=C/C=C2/C=Cc3ccccc3N2CC)SC1=S`?
A: inhibition: -4.78% (inactive); cell count: 1580 cells

Q: Which results are given for `COc1ccc(/C=C(\NC(=O)c2ccc(OCC(C)C)cc2)C(=O)OCc2ccco2)cc1`?
A: cell count: 1460 cells; inhibition: 91.6% (active)

Q: Which results are given for `COc1cccc(/C=C(/CC(=O)Nc2ccc(N3CCOCC3)cc2)c2nc3ccccc3s2)c1`?
A: inhibition: 94.7% (active); cell count: 1580 cells

Q: Which cell count does the source give for `O=[N+]([O-])c1ccccc1N/N=C1\CCc2ccccc21` here?
A: 1520 cells

Q: And the inhibition?
A: 31.2% (inactive)

Q: With `CCOc1ccc(CCNC(=O)CCc2nnc3ccc(N4CCCC4)nn23)cc1OCC` as the compound, how does the cell count read?
A: 1650 cells

Q: And the inhibition?
A: 100% (active)

Q: With `CC(C)(C)NC(=O)Cn1cnc2cc([N+](=O)[O-])ccc2c1=O` as the compound, how does the inhibition read?
A: 21.8% (inactive)

Q: What about the cell count of the same compound?
A: 1630 cells

Q: With `CCCN(CCC)c1nc2c(C)cccn2c(=O)c1/C=C1/SC(=S)N(Cc2ccco2)C1=O` as the compound, how does the cell count read?
A: 1560 cells

Q: What about the inhibition of the same compound?
A: 51.2% (inactive)

Q: Which inhibition does the source give for `CN(C)c1ccc(Nc2c3c4c(cccc4n(C)c2=O)C(=O)c2ccccc2-3)cc1` here?
A: 14.8% (inactive)

Q: What about the cell count of the same compound?
A: 1580 cells

Q: For `CCOc1ccc(CCNC(=O)Nc2ccccc2)cc1OCC`, which cell count is on record?
A: 1550 cells

Q: What about the inhibition of the same compound?
A: 109% (active)

Q: Which cell count does the source give for `CCOC(=O)C1=C(CC)OC(N)=C(C#N)C1c1ccc(F)cc1F` (configuration not stated) here?
A: 1680 cells

Q: What about the inhibition of the same compound?
A: 10.3% (inactive)

Q: Which results are given for `COCCCNC(=O)CN1C(=O)CSc2ccc(S(=O)(=O)N3CCOCC3)cc21`?
A: cell count: 1530 cells; inhibition: -1.8% (inactive)

Q: Which cell count does the source give for `Cc1cc(NC(=O)CSc2nc(C(C)C)nc3sc4c(c23)CCC(C)C4)no1` (configuration not stated) here?
A: 1700 cells

Q: And the inhibition?
A: 105% (active)

Q: With `COc1ccc(OC)c(-c2csc(-c3cccs3)n2)c1` as the compound, how does the inhibition read?
A: 13.4% (inactive)

Q: What about the cell count of the same compound?
A: 1580 cells

Q: For `Cc1cc(C(=O)NC2CCCc3c2cnn3-c2cccc(C)c2C)c(C)o1` (configuration not stated), which inhibition is on record?
A: 78.5% (active)

Q: What about the cell count of the same compound?
A: 1560 cells

Q: For `CC(NC(=O)c1cccc2ccccc12)c1ccc2c(c1)CCCC2` (configuration not stated), which inhibition is on record?
A: 98.5% (active)

Q: What about the cell count of the same compound?
A: 1640 cells
